# According to PubChem BioAssay (EPA / NIEHS):
# Results filed as inconclusive are left out. Calls of active or inactive are those of the source. The calls were made as follows: active = hit-call score of the fitted dose curve at least 0.9, where 1 is the maximum; inconclusive = response in the unintended direction; inactive = score below 0.9.
# Read-out: Cytochrome P450 2C19 (Homo sapiens) (UniProt P33261)
# Assay: CLD_CYP2C19_48hr: CellzDirect (CLD) Gene Expression Assay for xenobiotic metabolism (CYP2C19) at 48 hours (AID 2283700);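 also: fitted upward so actives raise CYP2C19 mRNA above the 0.2% DMSO vehicle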
# Protocol: CLD_48hr is a cell-based, multiplexed-readout assay that uses hepatocyte, a human liver primary cell, with measurements taken at 48 hours after chemical dosing in a 96-well plate.CLD_CYP2C19_48hr is one of 16 assay component(s) measured or calculated from the CLD_48hr assay. It is designed to make measurements of mRNA induction, a form of inducible reporter, as detected with chemiluminescence signals by Quantitative Nuclease Protection Assay (qNPA) technology.Data from the assay component CLD_CYP2C19_48hr was analyzed at the endpoint, CLD_CYP2C19_48hr, in the positive analysis fitting direction relative to DMSO as the negative control and baseline of activity. Using a type of inducible reporter, gain-of-signal activity can be used to understand changes in the reporter gene as they relate to the gene CYP2C19. Furthermore, this assay endpoint can be referred to as a primary readout. To generalize the intended target to other relatable targets, this assay endpoint is annotated to the cyp intended target family, where subfamily is xenobiotic metabolism.
# Human hepatocyte cultures were treated daily for two consecutive days with fresh dosing solutions containing appropriate concentrations of the 320 ToxCast chemicals (chemical identities were blinded to CellzDirect and other ToxCast collaborators), vehicle control (0.2% DMSO), and positive control inducers as summarized in Table 1. Due to the large number of treatment groups and chemicals examined, the ToxCast chemicals were divided into two groups (spanning two independent cultures of hepatocytes from separate donor preparations (Hu778: ToxCast plates 1 and 2; Hu776: ToxCast plates 3 and 4). Each preparation of human hepatocyte cultures was treated with respective vehicle control, medium only control, set of six positive controls/reference chemicals for the five hepatic receptor pathways, and a subset of eight of the ToxCast chemicals (indoxacarb, pyrithiobac-sodium, norflurazon, cyhalofop-butyl, methomyl, thiram, acetochlor, and propiconazole). These replicate data, coupled with internal replicates designed within the blinded ToxCast chemical library, provided additional data to evaluate interindividual differences between hepatocyte preparations and their potential impact on chemical profiles.Cell morphology and integrity were evaluated using phase-contrast microscopy as an indicator of hepatocyte cell health (Tyson & Green, 1987). Cultures for each treatment group (i.e., media, vehicle [0.2% DMSO], positive control inducers [multiple concentrations], and the ToxCast chemicals [multiple concentrations]) were observed and cell morphology was assessed relative to vehicle control cultures at each harvest time point (0, 6, 24, or 48 h). […] Images were evaluated at the conclusion of the study to assess changes in cell integrity and account for the effects of chemical exposure on uncharacteristic changes in concentration-dependent gene expression profiles. The results from these determinations of apparent cytotoxicity were annotated (yes/no) alongside the corresponding qNPA data for reference.At the conclusion of each treatment period, hepatocyte cultures (96-well) were washed with 1 volume of HBSS, lysed by addition of 25 ul ArrayPlate lysis buffer (HTG, Tucson, AZ), and 70 ul/well of Denaturation Oil, denatured by incubation at 95C for 10 min, and frozen at approximately -70C until analysis by nuclease protection assay (qNPA) (Roberts et al., 2007). For qNPA analysis, cell lysates were thawed at 50C for approximately 30 min, qNPA probes were added, and samples were incubated at 95C for 10 min to begin the detection process by denaturing the target RNA, dissociating the duplexes and secondary structure hybridization. At the conclusion of the hybridization period, S1 nuclease reagent was added to each sample to digest all nonprotected nucleotides at 50C for 60-90 min. […]
# Cytochrome P450 2C19 (Homo sapiens), sequence (P33261 whole entry, looked up): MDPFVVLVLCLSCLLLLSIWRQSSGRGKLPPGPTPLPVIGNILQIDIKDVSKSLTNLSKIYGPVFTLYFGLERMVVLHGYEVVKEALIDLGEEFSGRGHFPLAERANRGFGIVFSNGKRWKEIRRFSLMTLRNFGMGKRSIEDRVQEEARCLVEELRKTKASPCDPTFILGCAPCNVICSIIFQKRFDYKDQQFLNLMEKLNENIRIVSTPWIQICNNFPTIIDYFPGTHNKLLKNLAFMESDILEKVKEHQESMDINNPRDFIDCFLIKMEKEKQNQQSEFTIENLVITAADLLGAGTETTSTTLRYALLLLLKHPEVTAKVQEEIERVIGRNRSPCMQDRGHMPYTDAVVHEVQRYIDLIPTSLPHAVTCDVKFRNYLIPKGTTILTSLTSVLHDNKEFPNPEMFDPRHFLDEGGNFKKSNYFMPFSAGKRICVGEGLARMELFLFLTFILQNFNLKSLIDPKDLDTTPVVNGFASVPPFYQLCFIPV
row,Structure (SMILES),outcome
1,CC(C)(C)c1ccc(CSc2cnn(C(C)(C)C)c(=O)c2Cl)cc1,inactive
2,COc1ccc(C(c2ccc(OC)cc2)C(Cl)(Cl)Cl)cc1,inactive
3,COc1cnc(OC)n2nc(NS(=O)(=O)c3c(OCC(F)F)cccc3C(F)(F)F)nc12,inactive
4,COC(=O)C(C)Oc1ccc(Oc2ccc(Cl)cc2Cl)cc1 (centres undefined),inactive
5,CS/C(C)=N/OC(=O)N(C)SN(C)C(=O)O/N=C(\C)SC,inactive
6,CCCCOC(=O)c1ccccc1C(=O)OCCCC,inactive
7,CCOc1cc(Oc2ccc(C(F)(F)F)cc2Cl)ccc1[N+](=O)[O-],inactive
8,Cc1cc(Cl)ccc1OCC(=O)O,inactive
9,Oc1ccccc1-c1ccccc1,inactive
10,COP(N)(=O)SC (centres undefined),inactive
11,CCCCNC(=O)OCC#CI,inactive
12,N#CC(CCc1ccc(Cl)cc1)(Cn1cncn1)c1ccccc1 (centres undefined),inactive
13,CCOC(=O)C(Cl)Cc1cc(-n2nc(C)n(C(F)F)c2=O)c(F)cc1Cl (centres undefined),inactive
14,CCON=C(CC)C1=C(O)CC(c2c(C)cc(C)cc2C)CC1=O (centres undefined),inactive
15,C=CC1(C)OC(=O)N(c2cc(Cl)cc(Cl)c2)C1=O (centres undefined),inactive
16,CC1COC(Cn2cncn2)(c2ccc(Oc3ccc(Cl)cc3)cc2Cl)O1 (centres undefined),inactive
17,COc1nc(C)nc(NC(=O)NS(=O)(=O)c2ccccc2Cl)n1,inactive
18,CCNc1nc(Cl)nc(NCC)n1,inactive
19,CCCCNC(=O)n1c(NC(=O)OC)nc2ccccc21,inactive
20,O=C(O)c1nc(Cl)ccc1Cl,inactive
21,COc1nc(NC(C)C)nc(NC(C)C)n1,inactive
22,COC(=O)C=C(C)OP(=O)(OC)OC,inactive
23,CCCCC(CC)COC(=O)c1ccccc1C(=O)OCC(CC)CCCC (centres undefined),inactive
24,C=CCC1=C(C)[C@@H](OC(=O)[C@@H]2[C@@H](C=C(C)C)C2(C)C)CC1=O,inactive
